The source made the active and inactive calls. The calls were made as follows: active = hit-call score of the fitted dose curve at least 0.9, where 1 is the maximum; inactive = score below 0.9.

Read-out in the assay: Eotaxin 3, CCL26 (gene 10344)
In words: BSK_BF4T_Eotaxin3: BioMAP Diversity Plus: BF4T Assay for Eotaxin 3 Biomarker Activity (AID 2284258). To be noted: primary human bronchial epithelial cells with fibroblasts. As to the method:
BSK_BF4T is a cell-based, multiplexed-readout assay that uses bronchial epithelial cells and dermal fibroblasts, a human vascular primary cell, with measurements taken at 24 hours after chemical dosing in a microplate: 96-well plate.BSK_BF4T_Eotaxin3 is an assay component measured in the BSK_BF4T assay. It measures Eotaxin-3 antibody related to regulation of gene expression using ELISA technology.Data from the assay component BSK_BF4T_Eotaxin3 was analyzed at the endpoint, BSK_BF4T_Eotaxin3, in the positive analysis fitting direction relative to DMSO as the negative control and baseline of activity. Using a type of binding reporter, gain or loss-of-signal activity can be used to understand protein changes. To generalize the intended target to other relatable targets, this assay endpoint is annotated to the 'cytokine' intended target family, where the subfamily is 'chemotactic factor'.
The levels of cell surface (or secreted, indicated by the prefix "s") biomarker endpoints were measured by ELISA. Overt cytotoxicity to cells in confluent adherent cultures (all systems other than the BT system) was assessed by measuring total protein levels using sulforhodamine B (SRB) staining in parallel cultures at the time of biomarker measurements, indicated as SRB endpoints. For proliferation assays for adherent cell types, individual cell types are cultured at sub-confluence and relative cell numbers quantified by SRB staining at time points optimized for each system (48 h: 3C and CASM3C systems; 72 h: BT and HDF3CGF systems; 96 h: SAg system). SRB was performed by staining cells with 0.1% SRB after fixation with 10% TCA and reading wells at 560 nm.Viability and proliferation of PBMC (T cells) was quantified by Alamar Blue reduction for the SAg and BT systems. For PBMC viability (referred to as PBMC Cytotoxicity within the assay endpoint names), cells were plated (75,000/well in a 96-well plate) and then chemical samples added for 1 h before addition of activators, SEB and TSST-1 (20 ng/mL final concentration each). Cells were incubated for 90 h. Then, Alamar Blue (20 uL/well) (Invitrogen, Cat DAL1100) was added for 6 h, and the plates were read with a fluorescence microplate reader at 546/580 nm (excitation/emission). For PBMC proliferation, cells were plated and activated as above but incubated for only 16 h prior to addition of Alamar Blue. Plates were read after 6 h.
Turning to `O=C(Cl)C(F)(F)C(F)(F)C(F)(F)C(=O)Cl`, the result was inactive.

As to `FC(F)(F)C(F)(F)C(F)(F)C(F)(F)C(F)(F)C(F)(F)I`, the outcome was inactive.

Take `OCCC(F)(F)C(F)(F)C(F)(F)C(F)(F)F`: the outcome was inactive.

On to `O=S(=O)(O)CCC(F)(F)C(F)(F)C(F)(F)C(F)(F)C(F)(F)C(F)(F)F`, for which the outcome was inactive.

With `C[Si](C)(C)C(F)(F)C(F)(F)C(F)(F)F`, the outcome was inactive.

For the compound `NCC(F)(F)C(F)(F)C(F)(F)C(F)(F)F`, the outcome was inactive.

On to `FC(F)(F)COC(OCC(F)(F)F)OCC(F)(F)F`, for which the outcome was inactive.

With `FC(F)=C(F)C(F)(F)C(F)(F)C(F)(F)C(F)(F)C(F)(F)C(F)(F)F`, the outcome was inactive.

On to `OC(O)(C(F)C(O)(O)C(F)(F)F)C(F)(F)F`, for which the outcome was inactive.

For `FC(F)C(F)(F)COCC1CO1` (stereo not given), the result was inactive.

Values taken from PubChem BioAssay (EPA / NIEHS).
